Experimental findings from the supplement of paper PMC10338343 are described below.

± gives the standard deviation.

The first test deals with MILI (PIWIL2) piRISC loaded with L1MC piRNA (26 nt). In words: pre-steady-state target cleavage rate (min^-1); guide: L1MC piRNA 5'p-UAACUAAAUACUAUGCAAGCUGUAGG; MIWI and MILI are mouse PIWI proteins and EfPiwi is from a freshwater sponge; tags in brackets are library labels; higher = faster piRNA-guided slicing of the target. Conditions: auxiliary factor: 500 nM mouse GTSF1. The procedure:
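Cleave-'n-Seq: a library of target RNAs (target site embedded in constant flanks, ACAGCATTCCGCGTTAGTGATATCCG... 5' flank; DNA-blocked outside the site) at 0.1 nM was incubated with 1 nM active mouse MILI or MIWI piRISC (synthetic 5'-monophosphorylated piRNA guide) with or without 500 nM mouse GTSF1 at 33 °C for 1 min to 16 h. Uncleaved targets were sequenced and normalised to non-target controls, and the pooled three trials were fitted to a burst-and-steady-state model to give the pre-steady-state cleavage rate (min^-1; k3 is constrained to at most 1e-4). Sequence is the target site only; target names encode pairing extent (gX:gY) and contiguous / 1-mismatch / 2-mismatch / bulge geometry. Fits with R² ≤ 0 are excluded.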
In the case of UCCUGGUACAGCUUGCAUAGAUUUUAGUUA, the “pre-steady-state target cleavage rate” value is 0.0355 ± 0.0097. Take UCCUGGUACAGCUAUGCAUAGUAUUUAGUUA: the “pre-steady-state target cleavage rate” value was determined as 0.259 ± 0.016.

Consider UCCUGCUACAGCUUGGAUAGUAAUUAGUUA, for which the “pre-steady-state target cleavage rate” value is 0.204 ± 0.021.

Consider UCCUGGAUGACCUUGCAUAGUAUUAAGUUA, for which the “pre-steady-state target cleavage rate” value was determined as 0.141 ± 0.022. Turning to UCCUGGAUGAGCUACCAUAGUAUUUAGUUA, the “pre-steady-state target cleavage rate” value came to 0.101 ± 0.018.

For the sequence UCCUGGUACACGAUGCAUAGUAUUUAGUAA, the “pre-steady-state target cleavage rate” value is 0.186 ± 0.042. On the same count and under the same terms, to UCCUCCUACAGGUUGCAAAGUAUUUAGUUA belongs 0.142 ± 0.0086; to UCCUGCUACAGCUUGGAUAGUAUUUACUUA, 0.00864 ± 0.0043. Same read-out and setting: to UCCUGGAUGACCAUGCAUAGUAUUUAGUUA belongs 0.0729 ± 0.022. In the case of UCCUGGAUGUCCUUGCAUAGUAUCUAGUUA, the “pre-steady-state target cleavage rate” value was determined as 0.12 ± 0.024. As to UCCUGCGUACAGCUUGCAUAGUAUUUAGUUA, the “pre-steady-state target cleavage rate” value is 0.314 ± 0.021. As for UCCUGGAUCAGCUUGCUUAGUAAUUAGUUA, the “pre-steady-state target cleavage rate” value worked out at 0.212 ± 0.022. Consider UCCUGGAUCAGCUUGCUUACUAUUUAGUUA, for which the “pre-steady-state target cleavage rate” value was found to be 0.0672 ± 0.0086. Same read-out and setting: to UCCUGGAUGUCGAAGCAUAGUACUUUAGUUA belongs 0.00532 ± 0.0027; to UCCUGGAACAGCUUGCUUAGUAAUUAGUUA, 0.213 ± 0.019; to UCCUGCUACACCUUGCAUAGUAUUUUCAAA, 0.0765 ± 0.028.

For UCCUGGUACAGGUAGCAUAGUAUUUAGUUA, the “pre-steady-state target cleavage rate” value was determined as 0.21 ± 0.021.

Turning to UCCUGGAACAGCUUGCAUAGUACUUUAGUUA, the “pre-steady-state target cleavage rate” value was found to be 0.168 ± 0.015.

UCCUGGAUGUGGUUGCAUAGUAUUUAGUUA: the “pre-steady-state target cleavage rate” value worked out at 0.163 ± 0.022. Take UCCUGGAUGAGCUUGCUUAGUUUUUAGUUA: the “pre-steady-state target cleavage rate” value was determined as 0.0134 ± 0.0052.

Take UCCUGGAACAGCUUGCAUAGUACUUAGUUA: the “pre-steady-state target cleavage rate” value came out at 0.243 ± 0.018. The same measure, in the same setting: under UCCUGGAUGAGCUUGCAUAGUAAAAAGUUA stands 0.0673 ± 0.016; under UCCUGGUACAGCUUGCAUACUAUUUAGUUA, 0.104 ± 0.024.

The same test, now with this note: auxiliary factor: none (no GTSF1).
For UCCUGGUACAGCUUGCAUAGAUUUUAGUUA, the “pre-steady-state target cleavage rate” value was 0.00346 ± 0.0029. In the case of UCCUGGUACAGCUAUGCAUAGUAUUUAGUUA, the “pre-steady-state target cleavage rate” value was determined as 0.0112 ± 0.0038. For UCCUGGAUGACCUUGCAUAGUAUUAAGUUA, the “pre-steady-state target cleavage rate” value came to 0.00338 ± 0.0027. Turning to UCCUGGAUGAGCUACCAUAGUAUUUAGUUA, the “pre-steady-state target cleavage rate” value came to 0.00301 ± 0.0025.

On to UCCUCCUACAGGUUGCAAAGUAUUUAGUUA, for which the “pre-steady-state target cleavage rate” value was 0.00921 ± 0.002. For the sequence UCCUGGAUGACCAUGCAUAGUAUUUAGUUA, the “pre-steady-state target cleavage rate” value came to 0.00375 ± 0.0034. On the same count and under the same terms, to UCCUGGAUGUCCUUGCAUAGUAUCUAGUUA belongs 0.00287 ± 0.0025. Same read-out and setting: to UCCUGCGUACAGCUUGCAUAGUAUUUAGUUA belongs 0.0109 ± 0.0033; to UCCUGGAUCAGCUUGCUUAGUAAUUAGUUA, 0.00689 ± 0.0022; to UCCUGGAUCAGCUUGCUUACUAUUUAGUUA, 0.00436 ± 0.0022.

Take UCCUGGAUGUCGAAGCAUAGUACUUUAGUUA: the “pre-steady-state target cleavage rate” value was 0.00317 ± 0.002. The same measure, in the same setting: under UCCUGGAACAGCUUGCUUAGUAAUUAGUUA stands 0.00562 ± 0.0024. The same measure, in the same setting: to UCCUGGUACAGGUAGCAUAGUAUUUAGUUA belongs 0.00976 ± 0.0036; to UCCUGGAACAGCUUGCAUAGUACUUUAGUUA, 0.00486 ± 0.0022; to UCCUGGAUGUGGUUGCAUAGUAUUUAGUUA, 0.0112 ± 0.0031. On the same count and under the same terms, under UCCUGGAUGAGCUUGCUUAGUUUUUAGUUA stands 0.00418 ± 0.0026; under UCCUGGAACAGCUUGCAUAGUACUUAGUUA, 0.0101 ± 0.0024. On to UCCUGGUACAGCUUGCAUACUAUUUAGUUA, for which the “pre-steady-state target cleavage rate” value is 0.00577 ± 0.0035.
